Experimental findings from PubChem BioAssay (EPA / NIEHS) are described below.

Calls of active or inactive are those of the source. The calls were made as follows: active = hit-call score of the fitted dose curve at least 0.9, where 1 is the maximum; inactive = score below 0.9.

Test [1] is described as follows: BSK_3C_VCAM1: BioMAP Diversity Plus: 3C Assay for Vascular cell adhesion molecule 1 (VCAM1) Biomarker Activity (AID 2282999). The note with it: BioMAP 3C HUVEC, VCAM1 ELISA, cytokine-stimulated; actives raise or lower the signal. The method, boiled down: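 Endothelial cells from human umbilical vein are treated with test chemical. At 24 h, VCAM-1 is measured by ELISA, and responses in either direction are fitted relative to DMSO.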
(In an ELISA, binding on a coated surface is turned into a signal by an enzyme label.)

A short description of test [2]: BSK_3C_Proliferation: Cell Proliferation Assessment in the BioMAP Diversity Plus: 3C Assay (AID 2283006).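 As to AC50: potency may reflect either rise or fall in cell number versus DMSO.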 The note with it: primary human endothelial cells (HUVEC). An outline of the steps: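 Proliferation of human vascular endothelial primary cells after 48 h dosing, quantified as SRB-stained protein at 560 nm relative to DMSO.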
Test [3] in a line: BSK_3C_Vis: BioMAP Diversity Plus: 3C Assay for Morphology Visualization (AID 2283025).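 Also: fitted both ways so gain or loss versus DMSO counts.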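 As to AC50: light microscopy image of cell morphology used as background control.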 The note with it: primary human endothelial cells (HUVEC). The method, boiled down: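 Endothelial cells from human umbilical vein were treated with test chemicals for 24 h and inspected by light microscopy for changes in cell conformation.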
A short description of test [4]: BSK_BE3C_SRB: Viability Assessment in the BioMAP Diversity Plus: BE3C Assay (AID 2283028).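 As to AC50: fitted both ways so AC50 may mark signal gain or loss versus DMSO.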 The note with it: primary human bronchial epithelial cells. An outline of the steps: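 SRB total-protein staining (0.1%, after TCA fixation) of chemically dosed human bronchial epithelial primary cells at 24 h; DMSO serves as the negative control for bidirectional curve fitting.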

Read-out in test [5]: Thrombomodulin, THBD (gene 7056)
Nature of the test: BSK_3C_Thrombomodulin: BioMAP Diversity Plus: 3C Assay for Thrombomodulin Biomarker Activity (AID 2283029). The conditions noted are these: primary human endothelial cells (HUVEC); actives raise or lower the signal. An outline of the steps:
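Thrombomodulin ELISA, human primary HUVEC, 24 h post-dose; data fitted in both directions relative to DMSO.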

Read-out in test [6]: Vascular cell adhesion molecule 1 (VCAM1), VCAM1 (gene 7412)
Nature of the test: BSK_4H_VCAM1: BioMAP Diversity Plus: 4H Assay for Vascular cell adhesion molecule 1 (VCAM1) Biomarker Activity (AID 2283033).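 As to outcome: cell-surface VCAM-1 protein measured by ELISA.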 The conditions noted are these: primary human endothelial cells (HUVEC); actives raise or lower the signal. An outline of the steps: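 Endpoint derived from bidirectional fitting against DMSO controls of VCAM-1 ELISA signal in umbilical vein endothelial cells sampled at 24 h following treatment.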

Read-out in test [7]: Interferon-gamma inducible Protein 10 (IP10), CXCL10 (gene 3627)
Nature of the test: BSK_BE3C_IP10: BioMAP Diversity Plus: BE3C Assay for Interferon-gamma inducible Protein 10 (IP10) Biomarker Activity (AID 2283034). The conditions noted are these: primary human bronchial epithelial cells; actives raise or lower the signal. The method, boiled down: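 Using primary human bronchial epithelial cultures, the assay captures IP-10 by ELISA one day (24 h) after exposure. Parallel SRB staining of total protein flags overt cytotoxicity. Fits run bidirectionally relative to DMSO.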

Read-out in test [8]: Urokinase-type plasminogen activator receptor (uPAR), PLAUR (gene 5329)
Description: BSK_BE3C_uPAR: BioMAP Diversity Plus: BE3C Assay for Urokinase-type plasminogen activator receptor (uPAR) Biomarker Activity (AID 2283039).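 As to outcome: uPAR protein level measured by ELISA on the cells; cells exposed to compound for one day before measurement.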 The note with it: primary human bronchial epithelial cells; actives raise or lower the signal. An outline of the steps:
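A uPAR ELISA serves as the readout, taken 24 h after treating primary human bronchial epithelial cells. Responses in either direction are fitted against DMSO, which defines baseline activity.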

Read-out in test [9]: Interleukin-6 (IL6), IL6 (gene 3569)
Description: BSK_CASM3C_IL6: BioMAP Diversity Plus: CASM3C Assay for Interleukin-6 (IL6) Biomarker Activity for (AID 2283040). The note with it: primary human coronary artery smooth muscle cells; actives raise or lower the signal.

Read-out in test [10]: E-selectin (Homo sapiens) (UniProt P16581)
Nature of the test: BSK_LPS_Eselectin: BioMAP Diversity Plus: LPS Assay for Eselectin Biomarker Activity (AID 2283077). The conditions noted are these: primary human HUVEC with PBMC; actives raise or lower the signal. An outline of the steps: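 Dose chemical onto LPS-driven HUVEC/PBMC co-culture; after 24 h, run ELISA for E-selectin; fit up- and down-going responses relative to DMSO control.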

Read-out in test [11]: Interleukin-8 (IL8), CXCL8 (gene 3576)
Description: BSK_LPS_IL8: BioMAP Diversity Plus: LPS Assay for Interleukin-8 (IL8) Biomarker Activity (AID 2283078). The note with it: primary human HUVEC with PBMC; actives raise or lower the signal. An outline of the steps: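 In this LPS system, chemical-treated human umbilical vein endothelium/PBMC co-cultures were harvested at 24 h for IL-8 ELISA.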

Read-out in test [12]: Interleukin-1 alpha (IL1a), IL1A (gene 3552)
Nature of the test: BSK_LPS_IL1a: BioMAP Diversity Plus: LPS Assay for Interleukin-1 alpha (IL1a) Biomarker Activity (AID 2283080). The conditions noted are these: primary human HUVEC with PBMC; actives raise or lower the signal. An outline of the steps: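 Primary human HUVEC and PBMC co-culture stimulated with LPS is dosed and harvested at 24 h. Both increases and decreases in ELISA-measured IL-1a are scored relative to DMSO.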

A short description of test [13]: BSK_LPS_PGE2: BioMAP Diversity Plus: LPS Assay for Prostaglandin E2 (PGE2) Biomarker Activity (AID 2283082).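 As to AC50: secreted prostaglandin E2 measured by ELISA in LPS-stimulated co-culture.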 The note with it: primary human HUVEC with PBMC; actives raise or lower the signal. The method, boiled down:
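Endpoint derived from bidirectional curve fitting versus DMSO of ELISA-measured PGE2 in LPS-stimulated human primary vascular co-culture (HUVEC with PBMC) harvested at 24 h.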

Read-out in test [14]: Tumor necrosis factor (Homo sapiens) (UniProt P01375)
Description: BSK_LPS_TNFa: BioMAP Diversity Plus: LPS Assay for Tumour Necrosis Factor alpha (TNFa) Biomarker Activity (AID 2283085). The conditions noted are these: primary human HUVEC with PBMC; actives raise or lower the signal. An outline of the steps: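 Primary human vascular co-culture of HUVEC and PBMC; TNFa ELISA 24 h after treatment, analysed as increase or decrease relative to DMSO control.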

Read-out in another test: CD38, CD38 (gene 952)
Nature of the test: BSK_SAg_CD38: BioMAP Diversity Plus: SAg Assay for CD38 Biomarker Activity (AID 2283087). The conditions noted are these: primary human HUVEC with PBMC; actives raise or lower the signal. The method, boiled down:
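Fluorescence ELISA of cell-surface CD38 served as the read-out, with either increase or decrease fitted against DMSO controls. Cells were a human umbilical vein endothelium plus PBMC co-culture under SEB/TSST-1 stimulation, measured 24 h after dosing.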

Read-out in the next test: CD69, CD69 (gene 969)
Nature of the test: BSK_SAg_CD69: BioMAP Diversity Plus: SAg Assay for CD69 Biomarker Activity (AID 2283089).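 As to AC50: cell surface CD69 protein quantified by ELISA with fluorescence detection.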 The note with it: primary human HUVEC with PBMC; actives raise or lower the signal. The method, boiled down: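 HUVEC co-cultured with PBMC were dosed with chemical, and CD69 was measured by ELISA with fluorescence read-out 24 h later. Bidirectional curve fitting used DMSO as negative control and activity baseline.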

Read-out in test [15]: Monocyte Chemoattractant Protein-1 (MCP1), CCL2 (gene 6347)
Nature of the test: BSK_SAg_MCP1: BioMAP Diversity Plus: SAg Assay for Monocyte Chemoattractant Protein-1 (MCP1) Biomarker Activity (AID 2283090). The conditions noted are these: primary human HUVEC with PBMC; actives raise or lower the signal. An outline of the steps: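 MCP-1 levels in the endothelial–PBMC SAg co-culture were quantified by ELISA at 24 h post-dosing; both increases and decreases versus DMSO scored. Cytotoxicity monitored by SRB total protein in parallel cultures.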

Read-out in test [16]: Monokine induced gamma interferon (MIG), CXCL9 (gene 4283)
Nature of the test: BSK_SAg_MIG: BioMAP Diversity Plus: SAg Assay for Monokine induced gamma interferon (MIG) Biomarker Activity (AID 2283092). The note with it: primary human HUVEC with PBMC; actives raise or lower the signal. An outline of the steps:
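HUVEC plus human PBMC co-culture, chemicals dosed and MIG (CXCL9) quantified by ELISA at 24 h. Bidirectional curve fitting against DMSO as negative control and baseline, so both gain and loss of signal count as activity.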

A short description of test [17]: BSK_SAg_PBMCCytotoxicity: PBMC Cytotoxicity Assessment in the BioMAP Diversity Plus: SAg Assay (AID 2283093).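 Also: PBMC viability measured as Alamar Blue reduction fluorescence at 546/580 nm; fitted both ways against DMSO so a hit may be loss or gain of signal.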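 As to AC50: PBMC superantigen activated with SEB plus TSST-1 one hour after compound addition.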 The conditions noted are these: primary human HUVEC with PBMC. The method, boiled down: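 Compound added to 75,000 PBMC/well for 1 h; SEB and TSST-1 then added at 20 ng/mL final each; 90 h incubation; Alamar Blue 6 h; read 546/580 nm ex/em. Activity fitted bidirectionally relative to DMSO baseline.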

Test [18] can be described thus: BSK_SAg_Proliferation: Cell Proliferation Assessment in the BioMAP Diversity Plus: SAg Assay (AID 2283095).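 Also: relative cell number as total protein by SRB absorbance in sub-confluent culture.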 The note with it: primary human HUVEC with PBMC. An outline of the steps: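 Readout is SRB-stained protein (560 nm) in a primary human HUVEC and PBMC co-culture; sub-confluent cultures are read at 96 h. Activity is fitted bidirectionally using DMSO as baseline.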

Chain of Tumor necrosis factor (Homo sapiens) (P01375 whole entry, looked up): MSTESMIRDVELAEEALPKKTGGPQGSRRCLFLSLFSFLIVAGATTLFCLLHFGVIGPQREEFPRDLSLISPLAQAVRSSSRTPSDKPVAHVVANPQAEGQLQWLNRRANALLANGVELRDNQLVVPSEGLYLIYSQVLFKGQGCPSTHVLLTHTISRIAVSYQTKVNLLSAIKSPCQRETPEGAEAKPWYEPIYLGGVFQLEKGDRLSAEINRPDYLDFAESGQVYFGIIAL
Chain of E-selectin (Homo sapiens) (P16581 whole entry, looked up): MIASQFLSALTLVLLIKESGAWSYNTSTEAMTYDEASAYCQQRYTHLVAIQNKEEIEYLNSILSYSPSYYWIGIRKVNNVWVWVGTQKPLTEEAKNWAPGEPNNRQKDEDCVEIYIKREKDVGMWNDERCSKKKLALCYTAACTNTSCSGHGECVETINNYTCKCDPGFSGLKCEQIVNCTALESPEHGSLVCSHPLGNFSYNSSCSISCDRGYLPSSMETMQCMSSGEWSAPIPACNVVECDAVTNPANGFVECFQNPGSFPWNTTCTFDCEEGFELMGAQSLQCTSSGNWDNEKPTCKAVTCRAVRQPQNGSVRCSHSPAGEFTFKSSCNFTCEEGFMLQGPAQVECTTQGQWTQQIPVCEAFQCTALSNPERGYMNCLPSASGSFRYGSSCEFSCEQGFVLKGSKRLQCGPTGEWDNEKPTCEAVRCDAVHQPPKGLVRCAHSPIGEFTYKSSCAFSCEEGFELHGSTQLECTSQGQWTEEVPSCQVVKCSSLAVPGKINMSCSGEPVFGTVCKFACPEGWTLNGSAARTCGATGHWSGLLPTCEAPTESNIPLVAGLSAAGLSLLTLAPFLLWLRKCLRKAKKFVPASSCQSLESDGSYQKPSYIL

`O=C(CCl)c1ccccc1`: the AC50 in [1] was 3.06 µM (active); in test [2] it was 6.81 µM (active); in test [3], 4.12 µM (active); in test [6], 3.54 µM (active); in test [7] it was 29.9 µM (active); in test [9], 12.7 µM (active). In addition, the AC50 is 6.13 µM (active) in test [10]; 7.85 µM (active) in [11]; 3.72 µM (active) in [12]; 5.38 µM (active) in test [13]; 4.58 µM (active) in test [14]; 4.55 µM (active) in the test with CD38, CD38 (gene 952). Besides, the AC50 with CD69, CD69 (gene 969) is 6.19 µM (active); in test [15], 6.73 µM (active); in test [16], 8.77 µM (active); in test [17], 4.68 µM (active); in test [18], 1.06 µM (active). Besides, the outcome in [4], in [5] and in [8] was inactive.
On to `Clc1ccc(-c2ccccc2)cc1`, for which the result in test [1], in test [2], in [3], in [4], in test [5] and in test [7] was inactive. Moreover, the result in test [8], in test [9], in [10], in [11], in [12] and in [14] was inactive. Moreover, the outcome is “inactive” in the test with CD38, CD38 (gene 952); “inactive” with CD69, CD69 (gene 969); “inactive” in test [15]; “inactive” in [16]; “inactive” in test [17]; “inactive” in test [18]. Moreover, the AC50 in [6] was 32.9 µM (active); in [13], 17.2 µM (active).
On to `CCCOC(=O)c1ccccc1C(=O)OCCC`, for which the result in [1], in test [2], in test [3], in [4], in [5] and in test [6] was inactive. For the same molecule, the outcome in [7], in test [8], in test [9], in test [10], in [11] and in test [12] was inactive. The outcome in [13] is “inactive”; with CD38, CD38 (gene 952), “inactive”; with CD69, CD69 (gene 969), “inactive”; in test [16], “inactive”; in [17], “inactive”; in [18], “inactive”. For the same molecule, the half-maximal activity concentration (AC50) in test [14] and in test [15] was 20 µM (active) each time.
Turning to `CCC(C)c1cc([N+](=O)[O-])cc([N+](=O)[O-])c1OC(=O)C=C(C)C` (stereo not given), the AC50 in [1] is 20 µM (active); in test [2], 11.2 µM (active); in [3], 14.5 µM (active); in test [4] it was 32.5 µM (active); in [6], 9.17 µM (active); in test [7] it was 8.21 µM (active). Moreover, the AC50 is 32.8 µM (active) in [8]; 13.3 µM (active) in test [10]; 20 µM (active) in test [11]; 20 µM (active) in test [12]; 5.41 µM (active) in test [13]; 34.5 µM (active) in test [14]. For the same molecule, the AC50 with CD38, CD38 (gene 952) is 10.3 µM (active); with CD69, CD69 (gene 969) it was 8.09 µM (active); in [15], 12.6 µM (active); in test [16], 35 µM (active); in test [17], 28.2 µM (active); in test [18], 8.87 µM (active). Also, the result in [5] and in test [9] was inactive.
Take `O=P1(NCCCl)OCCCN1CCCl` (stereo not given): the result in test [1], in test [2], in test [3], in test [4], in [5] and in test [6] was inactive. Further, the result in [7], in [8], in [9], in [10], in [11] and in test [12] was inactive. Further, the outcome is “inactive” in test [13]; “inactive” in [14]; “inactive” in the test with CD38, CD38 (gene 952); “inactive” in the test with CD69, CD69 (gene 969); “inactive” in test [15]; “inactive” in test [16]. The result in test [17] and in [18] was inactive.

A word on the AC50: it is the concentration giving half of the maximal activity seen.
